Measured values reported in PubChem BioAssay (NCATS).
Calls of active or inactive are those of the source. Calls come from the whole dose curve; as a rule, active = well fitted curve in the direction sought with a large enough effect; inconclusive = small, poorly fitted or top-dose-only effect, or another doubt; inactive = no such curve, though single readings can be large or run the other way. Numbered stars: 1 amine (or outer) side, 2 acyl side, 3 side chain; on linkers, the order of the positions; unused ones are H or OH. Bridge positions count the residues as written; N and C are the ends. Square brackets hold non-standard residues; d marks the D form. Peptide text beside a SMILES is read from it. I, II: the chains in the order shown. Actinocin(9to1) = Cc1c2oc3c(C)ccc(C(=O)[*:1])c3nc-2c(C(=O)[*:2])c(N)c1=O; NMeV = CN[C@H](C(=O)O)C(C)C; Sar = CNCC(=O)O

Experiment: Cellular Toxicity (caspase-3) HUV-EC-C (AID 656)
Settings: HUV-EC-C cells, caspase-3 activation (apoptosis), vehicle = 0, 100 µM tamoxifen = 100%; series mostly up to 92.2 µM
Description: NIH Chemical Genomics Center [NCGC]
NIH Molecular Libraries Screening Centers Network [MLSCN]
National Institutes of Environmental Health Sciences [NIEHS]
National Toxicology Program [NTP]
We have developed a 1536-well cell-based assay for quantitative high throughput screening (qHTS) against a number of cell lines to determine in vitro caspase 3/7 of small molecules. This particular assay uses the HUV-EC-C cell line which is derived from normal human vascular endothelial cells.
NCGC Assay Protocol Summary:
The Caspase-Glo 3/7 assay (Promega) is a homogeneous method to measure caspase-3 and caspase-7 activities in cultured cells. The quantitation of caspase 3/7 activity is based on the cleavage of a peptide-aminoluciferin substrate. After caspase cleaves the substrate the free aminoluciferin is liberated and serves as the substrate of luciferase, which generates the light. The luminescent signal is proportional to amount of caspase 3/7 activity present.
Using the Caspase-Glo 3/7 assay, the amount of caspase 3/7 activity was measured in the HUV-EC-C cell line with complete culture medium following compound treatment for 16 hours. The assay was performed in opaque white 1536-well plates. In the screen, tamoxifen and doxorubicin were used as positive controls. Library compounds were measured for their ability to cause the activation of caspase 3/7 in the cell line, as reflected by an increase in luminescence signal, in a concentration-dependent manner. Data were normalized to the controls for basal activity (DMSO only) and 100% stimulation (100 uM tamoxifen). AC50 values were determined from concentration-response data modeled with the standard Hill equation.
qHTS protocol for caspase 3/7 assay in HUV-EC-C cell line
[Step] [Parameter] [Value] [Description]
1. Reagent; 5 uL; 1000 HUV-EC-C cells/well
2. Time; 5 hr; 37 °C incubation
4. Controls; 23 nL; Tamoxifen 0.23 uM to 100 uM & doxorubicin 7.0 pM to 100 uM
5. Time; 16 hr; 37 °C incubation
6. Reagent; 5 uL; Caspase-Glo 3/7 reagent
7. Time; 20 min; Room Temperature
8. Detection; Luminescence; Viewlux plate reader
Keywords: caspase 3/7, apoptosis, HUV-EC-C cell line, luminescence, NTPHTS, NTPHTS_NCGC, NIEHS, EPA, DSSTox, MLSMR, MLSCN, NIH Roadmap, qHTS, NCGC
With `CC(O)C(=O)O` (configuration not stated) the outcome was “inactive”.
In the case of `CC/C(=C(/CC)c1ccc(O)cc1)c1ccc(O)cc1`, the outcome is reported as “inactive”.
For `C=C(CC)C(=O)c1ccc(OCC(=O)O)c(Cl)c1Cl`, the outcome was “inactive”.
For `CC(=O)O[C@]1(C(C)=O)CC[C@H]2[C@@H]3C[C@H](C)C4=CC(=O)CC[C@]4(C)[C@H]3CC[C@@]21C`, the outcome was “inactive”.
For `C=CCc1ccc(O)c(OC)c1`, the outcome was “inactive”.
In the case of `CCCCCCc1ccc(O)cc1O`, the outcome is reported as “inactive”.
In the case of `Oc1c(Cl)cc(Cl)cc1Sc1cc(Cl)cc(Cl)c1O`, the outcome is reported as “inactive”.
In the case of `CC(=O)Oc1ccc(C(c2ccc(OC(C)=O)cc2)c2ccccn2)cc1`, the outcome is reported as “inactive”.
For `Oc1c(I)cc(Cl)c2cccnc12`, the outcome was “inactive”.
For `CN(C)/N=N/c1nc[nH]c1C(N)=O`, the outcome was “inactive”.
In the case of `NC(=NCCCCCCN=C(N)/N=C(\N)Nc1ccc(Cl)cc1)/N=C(\N)Nc1ccc(Cl)cc1`, the outcome is reported as “inactive”.
In the case of `Oc1ccc(O)cc1`, the outcome is reported as “inactive”.
With `C[C@]12CC[C@@H]3c4ccc(O)cc4CC[C@H]3[C@@H]1CC[C@@H]2O` the outcome was “inactive”.
In the case of `O=C1OC(c2ccc(O)cc2)(c2ccc(O)cc2)c2ccccc21`, the outcome is reported as “inactive”.
In the case of `Cc1c2oc3c(C)ccc(C(=O)N[C@@H]4C(=O)N[C@H](C(C)C)C(=O)N5CCC[C@H]5C(=O)N(C)CC(=O)N(C)[C@@H](C(C)C)C(=O)O[C@@H]4C)c3nc-2c(C(=O)N[C@@H]2C(=O)N[C@H](C(C)C)C(=O)N3CCC[C@H]3C(=O)N(C)CC(=O)N(C)[C@@H](C(C)C)C(=O)O[C@@H]2C)c(N)c1=O` (I: T[dV]P[Sar][NMeV] / II: T[dV]P[Sar][NMeV]; ester I:1-I:C, II:1-II:C; linker I:N-II:N via Actinocin(9to1)), the outcome is reported as “inactive”.
With `O=C(O)CCCCC(=O)O` the outcome was “inactive”.
For `COc1cccc2c1C(=O)c1c(O)c3c(c(O)c1C2=O)C[C@@](O)(C(=O)CO)C[C@@H]3O[C@H]1C[C@H](N)[C@H](O)[C@H](C)O1`, the outcome was “inactive”.
With `Nc1ccc(C(=O)O)cc1` the outcome was “inactive”.
With `O=c1ccc2ccccc2o1` the outcome was “inactive”.
In the case of `COc1cccc2c1C(=O)c1c(O)c3c(c(O)c1C2=O)C[C@@](O)(C(C)=O)C[C@@H]3O[C@H]1C[C@H](N)[C@H](O)[C@H](C)O1`, the outcome is reported as “inactive”.
For `COC1=CC(=O)C[C@@H](C)[C@]12Oc1c(Cl)c(OC)cc(OC)c1C2=O`, the outcome was “inactive”.
With `Oc1ccc(Cl)cc1Sc1cc(Cl)ccc1O` the outcome was “inactive”.
